# ChEMBL document CHEMBL3988442, “University of Dundee, Small-Polar-MMV Screening Library” (2021)
# Target: AMP-activated protein kinase, AMPK (Homo sapiens) (UniProt P54646+O43741+P54619+Q9UGJ0+Q9Y478+Q13131+Q9UGI9)
# Experiment: AMP-dependent Kinase enzyme assay. An in vitro enzyme assay that detects ADP turnover that is directly proportional to AMPK activity. This uses naive AMPK that is activated during the assay with MK-8722
# Format: functional
# Design: scale not given: direction of the effect not stated beside the values
# Conditions: 30 µM
row,SMILES,Percent Effect [%]
1,N#CCCN(Cc1ccccn1)C(=O)c1cccc(CN2CCCC2)c1,0.67
2,O=C1NCCCCC1NC(=O)N1CCCc2ccccc21 (stereo not given),-0.938
3,Cc1cc(NC(=O)NCCO)nn1-c1ccc(Cl)cc1Cl,-2.67
4,CN1CCN(CCCOc2ccccc2CN2C[C@H]3CC[C@H]2C3)CC1,-5.02
5,CC(C)C[C@@H](N)C(=O)N(C)Cc1csc(C(C)C)n1,-10.4
6,Cc1cc(C(=O)NCCN2CCCC(C)C2)nn1C(C)(C)C (stereo not given),-4.71
7,CN(Cc1cnn(C)c1)C(=O)Nc1cccnc1-n1cccn1,0.000815
8,CC(C)(C)OC(=O)N(CCNS(=O)(=O)N1CCOCC1)C1CC1,8.24
9,COCc1cccc(NCc2cccnc2)c1,0.23
10,Clc1cc(NCc2ccncc2)nc2[nH]ccc12,-59.2
11,CC(C)N(Cc1ccccn1)C(=O)CN(C)C(=O)c1cccs1,10.8
12,CC(=O)N1CCCC1(C(=O)N1CCCC1)c1cnccn1 (stereo not given),-0.265
13,CCn1nc(C)c(C(=O)N2C[C@@H](CN(C)C)[C@@H](CO)C2)c1C,-14.6
14,CN(C)c1ncccc1N(C)C(=O)Cn1cc(-c2ccccc2)nn1,-17.2
15,CS(=O)(=O)NCC1Cc2ccccc2O1 (stereo not given),-1.87
16,CCN(CCCNC(=O)Nc1ccccc1C(C)C)S(C)(=O)=O,11
17,CC(C)Oc1cccc(F)c1C(C(=O)O)N1CCCN(C)CC1 (stereo not given),3.49
18,Cc1cc2ccccc2n1CCC(=O)N1CCCC(O)(CN(C)C)CC1 (stereo not given),0.58
19,COCCCNC(=O)Cc1nc(-c2ccncc2)n[nH]1,14.5
20,CC(CC(F)(F)F)NCc1ccccc1-n1ccnc1 (stereo not given),-3.96

row,SMILES,Percent Effect [%]
1,COCC1(C(=O)N[C@H]2CN(c3ccnc(C)c3)C[C@@H]2C2CC2)CCC1,-1.57
2,Cc1ccc(CNC(CCO)C2CCCCC2)nc1 (stereo not given),2.17
3,Cc1noc(C2CCCN(Cn3cc(Br)cn3)C2)n1 (stereo not given),-2.31
4,COC1CCN(c2ccc(F)cc2CN(C)S(C)(=O)=O)CC1,6.29
5,O=C(c1ccc2[nH]cnc2c1)N1CCC(COc2ccccn2)CC1,-1.03
6,CC1CCN(c2ncc(-c3ccccc3F)c(-c3nccn3C)n2)CC1,15.2
7,CN(C)C(C(=O)N1CCC(c2ncc[nH]2)CC1)c1ccc2c(c1)OCO2 (stereo not given),1.17
8,Cc1cnc(C(=O)NCC2CCOc3ccccc3C2)cn1 (stereo not given),-2.4
9,CCCc1ccc(CN2CCC3(CC2)CNC(=O)C3)o1,18.2
10,Cn1cc(CN2CCOC(Cc3cccc(F)c3)C2)cn1 (stereo not given),4.61
11,Cc1cc(CN2CCC(C3CCN(Cc4cccnc4)CC3)C2)[nH]n1 (stereo not given),-8.19
12,CC(C)N1CCC(CC(=O)NCc2cc(O)ncn2)CC1,-3.46
13,CC(=O)Nc1ccc(CNC(=O)CNCc2snnc2C)cc1,-1.84
14,O=C(NCC(=O)N1CCN(c2ccccc2)CC1)c1sccc1C1CC1,-5.62
15,CN(CC(=O)NCCc1ccccn1)C(=O)c1cccs1,4.43
16,Cc1ccc(C(=O)NC2CCCN(C)C2)c(=O)[nH]1 (stereo not given),-3.1
17,CCN(C)C(=O)c1cccc(S(=O)(=O)NCCc2csc(N)n2)c1,-0.697
18,COCc1cccc(NC(=O)NCCCN(C)S(C)(=O)=O)c1,-1.69
19,CC(C)C(C(=O)O)c1cccc(Cl)c1 (stereo not given),-3.52
20,Cc1noc(C)c1C(=O)N1CCC(n2cccn2)CC1,-9.16
